# A selection: hits, their analogues and other compounds. The true share with any hit is near 9.5%.
# NS1 inh – inhibitors of influenza NS1 protein function | Potency, µM (series often up to 46.1 µM), for inactives: at the highest dose activity, positive = more growth | actives 0.4% (n = 270,000) | AID 2326; calls by dose curve; also: actives are rising curves; nearly all actives have a fitted effect of over 50% in size
#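 Recovery from NS1-induced slow growth read by OD600 in budding yeast switched to galactose assay medium (pH 6.0, -URA) at 1:100 dilution. Compound 23 nl per well; the matching strain lacking NS1 serves as control.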
# Pf growth 96h – P. falciparum growth inhibition at 96 hour, primary screen for plastid delayed-death inhibitors; P. falciparum luciferase reporter growth, 96 h; Potency, µM (top dose mostly 28.7 µM), for inactives: top-dose activity change, negative = inhibition, actives largely listed as inhibitors; actives 6.9% (n = 320,000); AID 504834; also: % is scaled to controls: 0 for no effect and ±100 for the full control effect
#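 Two parasite generations (96 h, 37 C, 5% CO2) of compound exposure in infected erythrocytes (0.05% parasitemia, 2% hematocrit). Luciferase-reporter P. falciparum; decreased luminescence indicates inhibited growth, aimed at apicoplast-acting delayed death.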
# RE007 growth inh – less growth of the S. pombe RE007 Vpr strain; S. pombe RE007 Vpr strain, BacTiter-Glo ATP luminescence, 24 h; Potency, µM (series often up to 92.2 µM), inactives show top-dose activity change, negative = less growth, hits mostly inhibitors; actives 0.21% (n = 360,000); active = well fitted falling curve with a large enough effect; inconclusive = small, poorly fitted or top-dose-only effect; inactive = no such curve, though single readings can be large or run the other way; also: % is scaled to controls: 0 for no effect and ±100 for the full control effect; nearly all actives have a fitted effect of over 50% in size
#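 Fission yeast RE007 carrying one integrated HIV-1 vpr copy, seeded at OD 0.01 in PMG+AL medium with 23 nL pinned compound. Grown 24 h at 30 degrees; viability read by BacTiter-Glo luminescence after 5 min.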
# Pf growth 48h – P. falciparum growth inhibition at 48 hours (one generation). Potency, µM (titrated, usually from 28.7 µM), for the others: at the highest dose activity change, negative = inhibition, actives largely listed as inhibitors. AID 504832. P. falciparum luciferase growth in erythrocytes, 48 h. actives 5.9% (n = 310,000); also: % is scaled to controls: 0 for no effect and ±100 for the full control effect
#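 Read-out is firefly luciferase luminescence from an integrated reporter in P. falciparum, so falling signal marks reduced parasite growth. Infected erythrocytes were at 2% hematocrit and 0.1% parasitemia (final) in Albumax-supplemented RPMI 1640.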
# SARS PLpro yeast – blocks SARS-CoV papain-like protease in a yeast assay. S. cerevisiae expressing SARS-CoV PLpro, growth rescue. Potency, µM (top dose mostly 32.9 µM), without a hit: at the top dose activity, positive = growth rescue, hits mostly activators. actives 0.19% (n = 330,000); calls by dose curve; also: 0% is about no effect; nearly all actives have a fitted effect of over 55% in size
# * = called active by the depositor; i = inactive; ? = inconclusive; . = no result given; [ ] = another dose, or the depositor's remark. Unless noted, calls follow the shape of the dose curve; as a rule, active = well fitted inhibition curve with a large enough effect; inconclusive = small, poorly fitted or top-dose-only effect, or another doubt; inactive = no such curve, though single readings can be large or run the other way. Potency is read from the fitted curve at half-maximal effect.
SMILES,NS1 inh,Pf growth 96h,RE007 growth inh,Pf growth 48h,SARS PLpro yeast
COc1cccc(-c2cc(CC3(O)CCN(CCCc4ccccc4)CC3)on2)c1,5%,?,4%,12µM*,7%
COc1cccc(-c2cn(C[C@H]3CC[C@@H]([C@@H]4CC[C@H](Cn5cc(-c6cccc(OC)c6)nn5)O4)O3)nn2)c1,-14%,7.4µM*,0%,?,-3%
CC(C)OC(=O)c1c(NC(=O)Cn2cnc([N+](=O)[O-])n2)sc2c1CCCC2,13%,7.4µM*,-17%,?,-1%
CN(C)Cc1c(O)ccc2c3c(c(=O)oc12)CCCCC3,-6%,.,-3%,?,-7%
Cc1cc(C)n(/N=C/c2ccccc2)c(=O)c1C#N,-2%,-16%,14%,?,10%
COc1ccc2c(Cc3c4ccccc4cc4ccccc34)cncc2c1O,-41%,.,.,.,.
COc1ccc(COCC(O)CN(Cc2ccccc2)C(C)C)cc1OC (stereo unspecified),.,10%,-5%,20%,1%
Cc1nnc(SCC(=O)Nc2cccc(Br)c2)s1,.,?,5%,-23%,-7%
CCCCCc1cc(=O)oc2c(C(CCN3CCCC(C)C3)c3cc(OC)c(OC)c(OC)c3)c(OC)cc(OC)c12 (stereo unspecified),-4%,0.37µM*,3%,2.6µM*,-1%
Oc1ccc(-c2nc(-c3ccc(F)cc3)c(-c3ccncc3)[nH]2)cc1,0%,13µM*,1%[18.4 µM],?,.
COCCCNC(=O)c1sc2ncnc(N3CCc4ccccc4C3)c2c1C,14%,6.6µM*,13%,?,-7%
O=C(CCCCCNC(=O)N1CCn2c1nc1ccccc12)NCCc1ccccc1,-20%,7.4µM*,10%,?,-2%
COc1ccc(OC)c(C(=O)NC(CC(N)=O)c2ccc(N3CCC(Cc4ccccc4)CC3)c([N+](=O)[O-])c2)c1 (stereo unspecified),?,13%,3%,3%,3%
Cc1ccsc1C1Nc2ccc3ncccc3c2C2=C1C(=O)CCC2 (stereo unspecified),2%,4.7µM*,-18%,10µM*,-6%
CNNC(=S)NC1CC2CC1C1C=CCC21 (stereo unspecified),1%,?,9%,107%,-1%
COC(=O)CC(NC(=O)CN1CCN(c2ccc(F)cc2)CC1)c1cccc(F)c1 (stereo unspecified),-9%,5%,-3%,-20%,10%
CCCC(C)NC(=O)C1CC(=O)N(CCc2ccc(F)cc2)C1 (stereo unspecified),3%,0.93µM*,2%,0%,-7%
O=C(NCc1c(O)ccc2ccccc12)c1ccccc1,-9%,10µM*,4%,?,-3%
COc1ccc(OC)c2[nH]c(=O)c(CCNC(=O)c3cc4ccccc4o3)cc12,-40%,5.2µM*,2%,8.3µM*,-7%
CCOC(=O)c1c(S(=O)(=O)N(C)C2CCCCC2)c(C)n(C)c1C,7%,?,-4%,-11%,-7%
N=C1c2ccccc2CN1NC(=O)CC12CC3CC(CC(C3)C1)C2,-10%,1.9µM*,-11%,?,-1%
C#CCOCCOCCOCCNc1nc(N2CCN(C(=O)[C@H](C(C)C)n3cc(CCO)nn3)CC2)nc(N2CCN(C(=O)[C@H]([C@@H](C)CC)n3cc(CCCCN)nn3)CC2)n1,7%,?,-2%,?,-15%
CC(CCc1ccco1)NC(=O)c1cccc2c1C(=O)N(C1CCCCC1)C2 (stereo unspecified),.,?,-11%,?,-7%
COc1cc(Cl)ccc1OCc1cc(C(=O)NCCCN2CCCC2=O)no1,2%,?,7%,?,1%
COc1cccc(C(=O)Nc2ccc3c(cc2=O)[C@@H](NC(C)=O)CCc2cc(OC)c(OC)c(OC)c2-3)c1,11%,?,14%,8.3µM*,0%
CC1(C)CN2C(=S)N(c3ccccc3)C(c3ccccc3)N2C1 (stereo unspecified),-5%,8.3µM*,5%,.,-12%
Cc1cc(=O)n2ccsc2n1,-4%,13µM*,4%,18%,-25%
CCOC(=O)c1c(C)nc2sc3c(=O)n(-c4ccc(OC)cc4)cnc3c2c1-c1ccc(OC)cc1,1%,12µM*,-2%,?,-2%
Cc1ccc2nc(N3CCN(c4cccc(C)c4C)CC3)c3nnnn3c2c1,1%,?,9%,-13%,2%
Cc1noc(C)c1C(=O)N1CCCC(C)(C(=O)NS(=O)(=O)C2CC2)C1 (stereo unspecified),.,.,5%,.,.
